# An excerpt weighted towards active compounds, which were near 3.5% of everything screened.
# MITF primary: MITF inhibitors, primary screen, biochemical, AlphaScreen, human; Microphthalmia-associated transcription factor (Homo sapiens), O75030; AlphaScreen MITF homodimerization, bead proximity signal; inhibition, % at 2.6 µM; 650,000 tested, 0.91% active; AID 1259374, 2018; in the data active means inhibition above about 50%;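 further: 0% = vehicle wells with protein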
# Target sequence (O75030 whole entry, looked up): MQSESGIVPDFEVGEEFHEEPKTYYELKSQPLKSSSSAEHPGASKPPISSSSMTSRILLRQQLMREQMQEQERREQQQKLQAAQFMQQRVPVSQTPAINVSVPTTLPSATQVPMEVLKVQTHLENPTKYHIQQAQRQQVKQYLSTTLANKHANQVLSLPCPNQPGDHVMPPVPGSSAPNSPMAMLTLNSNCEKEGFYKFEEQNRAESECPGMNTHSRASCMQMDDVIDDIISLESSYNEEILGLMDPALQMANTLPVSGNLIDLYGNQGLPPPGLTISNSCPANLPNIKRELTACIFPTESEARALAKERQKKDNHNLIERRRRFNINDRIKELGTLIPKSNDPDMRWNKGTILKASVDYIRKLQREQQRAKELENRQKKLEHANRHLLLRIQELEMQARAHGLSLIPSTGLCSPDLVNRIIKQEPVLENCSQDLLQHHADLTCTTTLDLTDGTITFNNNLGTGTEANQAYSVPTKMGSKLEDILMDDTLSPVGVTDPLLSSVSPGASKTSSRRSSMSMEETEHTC
# FBW7 act: FBW7 E3 ligase activators, primary screen, biochemical, AlphaScreen, human; F-box/WD repeat-containing protein 7 (Homo sapiens), Q969H0; normalized activity (activation), % at 26.1 µM; AlphaScreen FBW7–phospho-cyclin E peptide binding, activator screen; AID 1259310, 2017; 650,000 tested, 0.13% active; in the data active means normalized activity above about 1.9%;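 further: purified mutant Fbw7 with reduced substrate affinity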
# TEAD-YAP block: TEAD-YAP interaction inhibition, primary screen, TEAD-YAP interaction inhibitor project, luminescence, HEK-TIYL cells; TEAD-Gal4/YAP UAS-luciferase luminescence; inhibition, % at 9.12 µM; 640,000 tested, 1.4% active; AID 1259422, 2018; in the data active means inhibition above about 32%;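 further: 0% = median of test compound wells and 100% = reference inhibitor wells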
# GPR151 ag: activators of human GPR151, primary screen, cell-based, PathHunter beta-arrestin, luminescence | activation, % at 11.2 µM | AID 1508602, 2020 | 650,000 tested, 1% active | G-protein coupled receptor 151 (Homo sapiens), Q8TDV0 | PathHunter beta-arrestin GPR151 cells; in the data active means activation above about 4.9%;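 further: 0% = median of compound wells and 100% = cells with positive control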
# MITF confirm: MITF inhibitors, retest of hits, confirmation, biochemical, AlphaScreen, triplicate. shares compounds with MITF primary. AlphaScreen MITF homodimerization, biotin/His-MITF beads. inhibition, % at 2.6 µM. 4,700 tested, 16% active;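 active means inhibition above a cutoff derived from the DMSO control wells, cut at about 28% in these data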;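 further: 0% = MITF dimer wells with DMSO only; inhibitors lower the bead chemiluminescence by keeping MITF from dimerizing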
# AlphaScreen DR: AlphaScreen optical interference compounds, dose response, counter-screen, biochemical, HTS; shares compounds with MITF primary; AID 1259373, 2018; AlphaScreen optical interference counterscreen, cell-free; 480 tested, 6% active; IC50, µM; call rule not given here
# AS interf ctr: AlphaScreen optical interference compounds, counter-screen for MITF inhibitor project, biochemical, triplicate; shares compounds with MITF primary; LysRS AlphaScreen counterscreen, signal interference; inhibition, % at 2.6 µM; 4,700 tested, 7.6% active;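 active means inhibition above a cutoff derived from the DMSO control wells, cut at about 30% in these data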
# Active calls of the source: *; . = not tested or not shown.
SMILES,MITF primary,FBW7 act,TEAD-YAP block,GPR151 ag,MITF confirm,AS interf ctr,others
O=C(O)C1=NN(c2ccccn2)C(=O)CC1,77*,-1,-39,-1,-96,100*,
CCN1C(=O)c2ccc(C(=O)Nc3cc(C(=O)O)cc(C(=O)O)c3)cc2C1=O,1,0,4,2,.,.,
COc1ccc2nc(-c3ccco3)c(-c3ccco3)nc2c1,52*,0,-1,-2,66*,19,AlphaScreen DR=>5.8
COc1cccc(CC(C2CCN(C(=O)CSC)CC2)N(C)Cc2ccccn2)c1 (stereo unspecified),52*,0,5,0,15,34*,
COc1ccc(-c2c(C)oc3cc(OCC(N)=O)ccc3c2=O)cc1OC,61*,0,4,-1,0,7,
O=C(C1CCCN(Cc2ccc(Br)cc2)C1)N1CCCCC1 (stereo unspecified),60*,0,12,0,7,-3,
O=C(CCC1CCCCC1)Nc1nc2ccccc2s1,92*,0,-32,1,7,11,
COc1ccc(OC)c(CN2CCC(N3CCCC(C)C3)CC2)c1 (stereo unspecified),51*,0,1,2,-6,4,
Cc1ccc(-c2nc3ccccc3o2)cc1N,9,0,-33,-5,.,.,
CCOc1ccc(Nc2nc(N3CCOCC3)c3ccccc3n2)cc1,-1,0,23,1,.,.,
CN(C)CC(=O)Nc1c2c(nc3c1CCC3)CCCC2,59*,0,-8,-1,0,0,
CC(=O)C1=NN(c2ccccc2)C(c2ccccc2OCc2ccc(Cl)cc2)N1c1ccc(Cl)cc1 (stereo unspecified),-26,0,1,-2,.,.,
C#CCN1C(=O)C(O)(CC(=O)c2ccc3c4c(cccc24)CC3)c2ccccc21 (stereo unspecified),10,0,5,1,.,.,
O=[N+]([O-])c1ccc(CN2CCN(c3ccccc3F)CC2)s1,53*,0,-7,1,6,10,
O=C1c2cccnc2C(=O)N1c1ccc(N2C(=O)c3cccnc3C2=O)c(Cl)c1,70*,-1,-2,-1,19,31*,
Cc1ccc(CNC(=O)c2ccc(-n3cccc3)cc2)cc1,41,0,-17,1,.,.,
CCCCNC(=O)c1cc(S(=O)(=O)N2CCOCC2)ccc1Sc1ccc(Br)cc1,2,0,0,0,.,.,
CCOC(=O)c1cnc(-n2[nH]c(C)cc2=O)[nH]c1=O,84*,0,3,3,98*,96*,
O=S(=O)(c1cccc(S(=O)(=O)N2CCN(Cc3ccccc3)CC2)c1)N1CCCC1,53*,0,7,1,9,14,
COc1ccc(C2Nc3ccccc3C(=O)N2c2ccc(F)cc2)cc1Cn1nc(C)c([N+](=O)[O-])c1C (stereo unspecified),47,0,-26,-1,.,.,
CCC(C)NCCOc1ccccc1[N+](=O)[O-] (stereo unspecified),33,0,12,1,.,.,
CC(Oc1ccccc1)C(=O)NCC1CCC2(CCN(Cc3ccccc3F)CC2)O1 (stereo unspecified),14,0,-5,-1,.,.,
CC1=NNC(=O)C1CCc1ccncc1 (stereo unspecified),23,1,11,-1,.,.,
CC(Oc1ccc2c(C(F)(F)F)cc(=O)oc2c1)C(=O)NN (stereo unspecified),58*,0,1,4,44*,-4,AlphaScreen DR=>6.6
CCOC(=O)N1CCN(C(=O)CN2CCC(Cn3cnc4ccccc43)CC2)CC1,76*,0,29,0,13,19,
SMILES,MITF primary,FBW7 act,TEAD-YAP block,GPR151 ag,MITF confirm,AS interf ctr,others
Cc1ccc(NC(=O)c2ccc(Nc3nc(-c4ccccc4)c4cc(C)ccc4n3)cc2)cc1,4,0,-3,1,.,.,
CC1CCC(NC(=O)CN2CCC(O)(c3ccc4c(c3)OCO4)CC2)CC1 (stereo unspecified),20,0,0,0,.,.,
O=Cc1cccn1-c1ccc(C(=O)O)cc1,67*,0,-4,1,64*,-5,AlphaScreen DR=>6.5
CNC(=O)CCCc1nnc2n(CCC(C)C)c(=O)c3sccc3n12,13,0,3,-2,.,.,
CS(=O)(=O)N1CCN(Cc2ccncc2)CC1,79*,0,5,1,-6,15,
COC(=O)c1ccc(CC2(C)C(=O)Nc3ccc(-c4cccnc4)cc32)o1 (stereo unspecified),18,1,13,0,.,.,
COc1cc(OC)c(OC)cc1CN1CCN(Cc2cccnc2)CC1,82*,0,-4,-2,7,21,
CCCCNCCOCCOc1cc(C)ccc1Cl,54*,0,0,-1,11,8,
Cc1ccccc1Nc1nc(N)nc(COC(=O)c2cccc(N(C)C)c2)n1,-1,0,-1,2,.,.,
COCCNC(=O)c1cnc2scc(C)n2c1=O,76*,0,6,1,7,7,
O=C(NCC(=O)N1CCC(Cn2cnc3ccccc32)CC1)c1ccccc1,56*,0,0,0,9,9,
O=C(O)CCN1C(=O)/C(=C/C=C/c2ccco2)SC1=S,20,-2,23,0,.,.,
CCCCC/C=C/C=C1/C(=O)C=C[C@@H]1C/C=C\CCCC(=O)NCCCCCNC(=O)CCCCC1SC[C@@H]2NC(=O)N[C@H]12 (stereo partly specified),124*,.,.,-1,124*,101*,
N#Cc1cccc(NC(=O)CCCCC(=O)Nc2cccc(C#N)c2)c1,16,1,-7,1,.,.,
COc1cc(OC)c(OC)cc1CN1CCN(Cc2cc(OC)c(O)c(OC)c2)CC1,60*,0,-3,-1,2,9,
COc1ccc(C(CNc2nnnn2-c2ccccc2)N2CCOCC2)cc1 (stereo unspecified),51*,0,1,1,3,0,
O=C(/C=C/c1ccc2c(c1)OCO2)CC1(O)C(=O)N(Cc2ccccc2)c2ccccc21 (stereo unspecified),68*,0,16,0,6,14,
CCOc1ccc(CN2CCC(N3CCCC(C)C3)CC2)cc1 (stereo unspecified),53*,0,-3,0,1,0,
CC1(C)CC(=O)C2=C(C1)N(c1ccc(Br)cc1)C(N)=C(C#N)C2c1ccc(C(C)(C)C)s1 (stereo unspecified),52*,0,-5,-2,16,0,
CC(=O)Nc1ccc(Nc2cc(C#N)c(C#N)cc2[N+](=O)[O-])cc1,-8,0,-4,-1,.,.,
O=C1CCCN1CCCNc1nc(-c2csc3ccccc23)nc2c1ncn2Cc1ccc(C(F)(F)F)cc1,-9,0,-8,0,.,.,

# High-throughput results from PubChem BioAssay.
